The full data set covers some 8,800 targets. This sample favours those with a hit. About 0.5% of all pairs of compound and target were hits.
Tests used:
Assay in all cases: log2 fold change, soluble protein after heating vs DMSO (PISA); higher = thermal stabilisation; K562 lysate, 10 uM; active = over 0.2 and 3.5 SD of the protein, either way, in both replicates (recomputed)
erlotinib = compound: C#Cc1cccc(Nc2ncnc3cc(OCCOC)c(OCCOC)cc23)c1 [erlotinib]
How it was run: (§1)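 K562 pellets were dounce-homogenised in PBS pH 7.4 containing 1 mM MgCl2, and the crude extract, at 1 mg/mL protein, was exposed to 10 μM compound for 30 min. Aliquots were heated for 3 min across 48°C-58°C, pooled, brought to 0.5% NP-40 at 4°C and spun at 21,000xg for 90 min, with the supernatant taken as soluble protein. TMTpro 16plex LC-MS/MS with equalised channel sums quantified that protein. Values are log-two fold changes in thermal stability relative to solvent controls, taken from duplicates.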

[1] = compound: C/C(=N\NC(=O)C1=CC(=CC=C1)S(=O)(=O)N2CCOCC2)/C3=C(C=CC(=C3)Cl)O
How it was run: as §1

[2] = compound: C1=CC(=CC=C1C2=NC3=C(N2)C=C(C=C3)C(=O)N)OC4=CC=C(C=C4)Cl
How it was run: as §1

[3] = compound: C1=CC2=C(C=CC(=C2)/C=C\3/C(=O)NC(=NCC4=CC=CS4)S3)N=C1
How it was run: as §1

[4] = compound: C1=CC2=NC=CN=C2C=C1/C=C/3\C(=O)NC(=O)S3
How it was run: as §1

[5] = compound: C1=CC=C(C=C1)C2=NC(=C(N2)C3=CC=NC=C3)C4=CC(=C(C=C4)Cl)O
How it was run: as §1

[6] = compound: C1=CC=C2C(=C1)C3=NNC4=CC=CC(=C43)C2=O
How it was run: as §1

[7] = compound: C1CCN(C1)C(=O)NC2=CC=CC(=C2)NC3=NC=C(C(=N3)NCCC4=CN=CN4)Br
How it was run: as §1

[8] = compound: C1CN(CCC1(CC2=CC=C(C=C2)Cl)N)C3=NC=NC4=C3C=CN4
How it was run: as §1

IRAK-1-4 Inhibitor I = compound: C1COCCN1CCN2C3=CC=CC=C3N=C2NC(=O)C4=CC(=CC=C4)[N+](=O)[O-] [IRAK-1-4 Inhibitor I]
How it was run: as §1

Measured: log2 fold change

EP300 (UniProt Q09472)
inactive: erlotinib 0.017 | [1] 0.011 | [2] -0.024 | [3] -0.017 | [4] 0.078 | [5] -0.015 | [6] -0.019 | [7] -0.033 | [8] 0 | IRAK-1-4 Inhibitor I -0.006

EIF2AK2 (UniProt P19525)
inactive: erlotinib 0.02 | [1] 0.011 | [2] -0.055 | [3] -0.072 | [4] 0.003 | [5] 0.005 | [6] -0.039 | [7] -0.013 | [8] 0.016 | IRAK-1-4 Inhibitor I -0.011

EPB41, A0A2R8Y6D0
inactive: erlotinib 0.134 | [1] 0.064 | [2] -0.187 | [3] -0.012 | [4] -0.004 | [5] 0.066 | [6] -0.004 | [7] -0.042 | [8] 0.054 | IRAK-1-4 Inhibitor I -0.071

FASTKD2 (UniProt Q9NYY8)
inactive: erlotinib 0.028 | [1] 0.041 | [2] -0.005 | [3] 0.03 | [4] 0.019 | [5] -0.007 | [6] -0.018 | [7] 0.013 | [8] 0.002 | IRAK-1-4 Inhibitor I 0.016

ERAL1 (UniProt O75616)
inactive: erlotinib -0.016 | [1] -0.003 | [2] 0.05 | [3] -0.014 | [4] 0.03 | [5] 0.015 | [6] -0.027 | [7] -0.041 | [8] -0.047 | IRAK-1-4 Inhibitor I -0.042

GEMIN2 (UniProt O14893)
inactive: erlotinib 0.032 | [1] 0.047 | [2] -0.001 | [3] 0.053 | [4] 0.028 | [5] 0.015 | [6] -0.11 | [7] -0.007 | [8] 0.011 | IRAK-1-4 Inhibitor I 0.05

FYCO1 isoform 4 (UniProt Q9BQS8)
Sequence of UniProt Q9BQS8 (Q9BQS8 whole entry, looked up): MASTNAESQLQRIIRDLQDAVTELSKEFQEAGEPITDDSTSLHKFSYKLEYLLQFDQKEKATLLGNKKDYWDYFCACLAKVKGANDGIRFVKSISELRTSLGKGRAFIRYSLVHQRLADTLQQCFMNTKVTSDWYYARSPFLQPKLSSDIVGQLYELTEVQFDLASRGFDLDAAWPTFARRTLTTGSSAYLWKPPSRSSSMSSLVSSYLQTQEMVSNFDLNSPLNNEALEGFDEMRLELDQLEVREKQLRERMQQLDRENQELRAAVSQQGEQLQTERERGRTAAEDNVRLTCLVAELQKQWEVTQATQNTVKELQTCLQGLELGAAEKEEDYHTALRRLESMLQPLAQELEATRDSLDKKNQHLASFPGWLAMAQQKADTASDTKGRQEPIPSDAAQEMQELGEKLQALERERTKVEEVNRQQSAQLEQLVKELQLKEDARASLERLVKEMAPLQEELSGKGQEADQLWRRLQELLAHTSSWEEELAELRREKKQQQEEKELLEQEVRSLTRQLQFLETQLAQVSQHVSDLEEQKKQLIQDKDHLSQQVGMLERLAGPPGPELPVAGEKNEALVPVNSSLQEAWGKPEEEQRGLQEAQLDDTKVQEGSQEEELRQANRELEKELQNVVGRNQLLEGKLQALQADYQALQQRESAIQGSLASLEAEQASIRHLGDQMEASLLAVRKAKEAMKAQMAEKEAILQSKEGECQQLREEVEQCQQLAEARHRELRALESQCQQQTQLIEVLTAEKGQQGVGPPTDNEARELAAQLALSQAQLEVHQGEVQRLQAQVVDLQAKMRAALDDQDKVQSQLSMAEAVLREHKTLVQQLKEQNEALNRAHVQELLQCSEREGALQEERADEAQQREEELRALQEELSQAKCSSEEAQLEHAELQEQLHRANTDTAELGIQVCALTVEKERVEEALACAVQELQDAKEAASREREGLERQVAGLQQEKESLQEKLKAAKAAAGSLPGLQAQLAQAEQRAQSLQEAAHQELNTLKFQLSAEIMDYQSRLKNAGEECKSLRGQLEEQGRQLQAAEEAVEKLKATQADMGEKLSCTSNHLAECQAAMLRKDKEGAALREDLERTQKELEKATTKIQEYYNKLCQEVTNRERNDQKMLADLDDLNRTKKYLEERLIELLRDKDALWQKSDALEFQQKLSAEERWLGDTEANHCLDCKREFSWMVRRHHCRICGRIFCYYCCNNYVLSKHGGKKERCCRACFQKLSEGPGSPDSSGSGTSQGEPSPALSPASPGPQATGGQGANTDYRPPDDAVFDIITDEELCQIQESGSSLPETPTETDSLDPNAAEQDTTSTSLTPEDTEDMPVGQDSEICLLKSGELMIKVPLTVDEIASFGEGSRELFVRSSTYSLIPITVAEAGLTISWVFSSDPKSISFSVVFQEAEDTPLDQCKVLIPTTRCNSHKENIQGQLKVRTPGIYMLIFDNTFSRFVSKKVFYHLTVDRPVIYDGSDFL
inactive: erlotinib 0.029 | [1] 0.026 | [2] 0.014 | [3] -0.01 | [4] -0.019 | [5] -0.006 | [6] -0.016 | [7] -0.013 | [8] 0.009 | IRAK-1-4 Inhibitor I 0

FTSJ1 (UniProt Q9UET6)
inactive: erlotinib -0.008 | [1] 0 | [2] 0.039 | [3] 0.005 | [4] -0.025 | [5] 0.07 | [6] 0.034 | [7] -0.007 | [8] 0.016 | IRAK-1-4 Inhibitor I 0.019

FXR1 (UniProt P51114)
inactive: erlotinib 0.041 | [1] 0.012 | [2] -0.039 | [3] -0.011 | [4] -0.024 | [5] 0.002 | [6] -0.082 | [7] -0.015 | [8] -0.008 | IRAK-1-4 Inhibitor I -0.057

FASTKD5 (UniProt Q7L8L6)
Sequence of UniProt Q7L8L6 (Q7L8L6 whole entry, looked up): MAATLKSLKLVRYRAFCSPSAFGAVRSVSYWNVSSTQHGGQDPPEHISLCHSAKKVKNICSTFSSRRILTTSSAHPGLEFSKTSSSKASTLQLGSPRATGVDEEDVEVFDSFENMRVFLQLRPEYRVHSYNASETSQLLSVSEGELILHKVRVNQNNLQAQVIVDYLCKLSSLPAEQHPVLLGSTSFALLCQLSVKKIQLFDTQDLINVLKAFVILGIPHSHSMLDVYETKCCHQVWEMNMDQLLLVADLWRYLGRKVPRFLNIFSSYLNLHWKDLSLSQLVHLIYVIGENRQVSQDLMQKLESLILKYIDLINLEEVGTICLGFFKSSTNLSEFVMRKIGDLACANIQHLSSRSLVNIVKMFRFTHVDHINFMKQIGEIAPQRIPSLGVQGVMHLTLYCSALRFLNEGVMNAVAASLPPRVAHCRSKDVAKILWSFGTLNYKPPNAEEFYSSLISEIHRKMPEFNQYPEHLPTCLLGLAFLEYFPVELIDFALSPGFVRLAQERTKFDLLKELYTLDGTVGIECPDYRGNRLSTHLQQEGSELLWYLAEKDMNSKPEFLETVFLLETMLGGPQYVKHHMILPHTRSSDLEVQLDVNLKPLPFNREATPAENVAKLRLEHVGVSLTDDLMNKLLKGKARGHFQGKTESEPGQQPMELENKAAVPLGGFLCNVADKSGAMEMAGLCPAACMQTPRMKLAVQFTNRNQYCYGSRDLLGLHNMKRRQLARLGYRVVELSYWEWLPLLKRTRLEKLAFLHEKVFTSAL
inactive: erlotinib 0.061 | [1] 0.019 | [2] -0.054 | [3] 0.023 | [4] 0.013 | [5] -0.014 | [6] -0.066 | [7] -0.047 | [8] 0.013 | IRAK-1-4 Inhibitor I -0.019

FHOD1 (UniProt Q9Y613)
inactive: erlotinib 0.005 | [1] 0.021 | [2] 0 | [3] 0.048 | [4] -0.02 | [5] -0.011 | [6] -0.016 | [7] -0.011 | [8] -0.009 | IRAK-1-4 Inhibitor I -0.008

EIF1 (UniProt P41567)
Sequence of UniProt P41567 (P41567 whole entry, looked up): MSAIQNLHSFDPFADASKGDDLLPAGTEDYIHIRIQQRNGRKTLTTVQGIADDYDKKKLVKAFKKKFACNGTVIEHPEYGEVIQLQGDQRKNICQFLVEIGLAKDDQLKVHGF
inactive: erlotinib -0.006 | [1] -0.022 | [2] 0.063 | [3] -0.031 | [4] -0.004 | [5] 0.044 | [6] 0.011 | [7] -0.027 | [8] -0.023 | IRAK-1-4 Inhibitor I 0.02

FXR2 (UniProt P51116)
Sequence of UniProt P51116 (P51116 whole entry, looked up): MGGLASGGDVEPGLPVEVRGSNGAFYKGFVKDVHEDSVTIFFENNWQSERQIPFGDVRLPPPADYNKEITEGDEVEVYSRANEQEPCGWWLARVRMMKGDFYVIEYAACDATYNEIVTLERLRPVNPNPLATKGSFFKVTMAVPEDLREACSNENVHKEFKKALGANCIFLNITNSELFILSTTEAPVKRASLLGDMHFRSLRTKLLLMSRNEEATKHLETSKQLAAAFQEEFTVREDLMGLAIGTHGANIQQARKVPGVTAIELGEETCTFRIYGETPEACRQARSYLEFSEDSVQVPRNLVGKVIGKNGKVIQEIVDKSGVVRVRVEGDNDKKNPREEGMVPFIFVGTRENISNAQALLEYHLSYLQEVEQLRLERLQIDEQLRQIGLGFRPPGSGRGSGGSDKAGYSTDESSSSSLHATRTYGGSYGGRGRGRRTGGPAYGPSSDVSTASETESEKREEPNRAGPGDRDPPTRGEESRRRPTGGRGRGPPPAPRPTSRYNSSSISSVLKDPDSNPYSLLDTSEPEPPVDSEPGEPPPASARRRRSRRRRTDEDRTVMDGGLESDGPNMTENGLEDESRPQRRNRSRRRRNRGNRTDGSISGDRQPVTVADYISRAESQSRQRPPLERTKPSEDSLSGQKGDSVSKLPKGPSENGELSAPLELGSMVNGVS
inactive: erlotinib 0.018 | [1] 0.026 | [2] -0.01 | [3] -0.042 | [4] 0.022 | [5] -0.029 | [6] -0.092 | [7] -0.085 | [8] 0.003 | IRAK-1-4 Inhibitor I -0.075

DSN1 (UniProt Q9H410)
inactive: erlotinib -0.021 | [1] 0.03 | [2] 0.037 | [3] 0.014 | [4] 0.01 | [5] -0.025 | [6] 0.032 | [7] -0.034 | [8] -0.024 | IRAK-1-4 Inhibitor I 0.002

FNBP1L (UniProt Q5T0N5)
inactive: erlotinib 0.015 | [1] -0.018 | [2] 0.013 | [3] 0.031 | [4] 0.044 | [5] 0.066 | [6] 0 | [7] -0.012 | [8] -0.061 | IRAK-1-4 Inhibitor I -0.016

EXOC4 (UniProt Q96A65)
inactive: erlotinib 0.031 | [1] 0.034 | [2] -0.065 | [3] 0.031 | [4] 0.012 | [5] -0.015 | [6] -0.026 | [7] -0.011 | [8] 0.011 | IRAK-1-4 Inhibitor I -0.009

FANCI (UniProt Q9NVI1)
inactive: erlotinib 0.012 | [1] -0.031 | [2] -0.056 | [3] 0.013 | [4] 0.021 | [5] -0.001 | [6] -0.051 | [7] -0.008 | [8] -0.009 | IRAK-1-4 Inhibitor I 0.013

FKBP8 isoform 2 (UniProt Q14318)
inactive: erlotinib -0.011 | [1] 0.041 | [2] 0.012 | [3] 0.002 | [4] -0.005 | [5] 0.01 | [6] 0 | [7] -0.054 | [8] 0.001 | IRAK-1-4 Inhibitor I 0.008

ERLIN1 (UniProt O75477)
inactive: erlotinib -0.031 | [1] 0.123 | [2] -0.17 | [3] 0.072 | [4] -0.038 | [5] 0.015 | [6] -0.02 | [7] -0.015 | [8] -0.046 | IRAK-1-4 Inhibitor I -0.071

FAM83D (UniProt Q9H4H8)
Sequence of UniProt Q9H4H8 (Q9H4H8 whole entry, looked up): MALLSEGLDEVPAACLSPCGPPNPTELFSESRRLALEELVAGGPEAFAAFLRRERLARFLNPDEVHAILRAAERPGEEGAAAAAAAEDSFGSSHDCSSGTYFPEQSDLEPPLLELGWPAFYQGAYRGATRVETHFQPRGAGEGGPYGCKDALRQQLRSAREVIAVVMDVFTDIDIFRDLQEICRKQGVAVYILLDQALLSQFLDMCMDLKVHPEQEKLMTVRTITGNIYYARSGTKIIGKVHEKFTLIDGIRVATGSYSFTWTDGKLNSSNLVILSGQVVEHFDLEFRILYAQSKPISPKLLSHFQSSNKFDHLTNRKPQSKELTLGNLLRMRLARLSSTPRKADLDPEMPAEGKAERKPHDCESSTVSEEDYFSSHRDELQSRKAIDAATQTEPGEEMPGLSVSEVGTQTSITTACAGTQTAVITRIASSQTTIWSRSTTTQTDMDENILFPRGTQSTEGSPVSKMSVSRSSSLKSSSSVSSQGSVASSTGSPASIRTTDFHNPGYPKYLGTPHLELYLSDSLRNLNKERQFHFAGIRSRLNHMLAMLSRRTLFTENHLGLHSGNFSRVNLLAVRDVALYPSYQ
inactive: erlotinib 0.033 | [1] 0.013 | [2] -0.049 | [3] 0.006 | [4] 0 | [5] -0.009 | [6] -0.003 | [7] -0.005 | [8] -0.004 | IRAK-1-4 Inhibitor I 0.019

FYN (UniProt P06241)
Sequence of UniProt P06241 (P06241 whole entry, looked up): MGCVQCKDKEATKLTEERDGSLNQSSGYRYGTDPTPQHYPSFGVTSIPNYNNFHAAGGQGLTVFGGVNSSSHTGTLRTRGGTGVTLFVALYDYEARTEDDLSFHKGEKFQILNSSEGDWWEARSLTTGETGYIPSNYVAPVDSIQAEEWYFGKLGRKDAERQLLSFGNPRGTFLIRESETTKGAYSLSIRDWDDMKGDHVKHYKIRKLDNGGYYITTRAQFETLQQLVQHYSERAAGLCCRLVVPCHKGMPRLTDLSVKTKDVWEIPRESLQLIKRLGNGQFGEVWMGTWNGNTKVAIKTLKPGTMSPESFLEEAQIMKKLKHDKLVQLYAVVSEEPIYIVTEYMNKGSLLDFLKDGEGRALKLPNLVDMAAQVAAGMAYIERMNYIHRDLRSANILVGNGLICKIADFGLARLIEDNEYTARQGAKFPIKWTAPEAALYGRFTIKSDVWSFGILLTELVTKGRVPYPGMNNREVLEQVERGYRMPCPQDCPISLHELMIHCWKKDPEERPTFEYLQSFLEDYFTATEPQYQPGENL
inactive: erlotinib -0.028 | [1] 0.02 | [2] 0.025 | [3] 0.028 | [4] -0.062 | [5] 0.058 | [6] 0.092 | [7] 0.132 | [8] -0.018 | IRAK-1-4 Inhibitor I -0.145

ERI1 (UniProt Q8IV48)
inactive: erlotinib -0.015 | [1] 0.073 | [2] -0.009 | [3] 0.019 | [4] -0.028 | [5] 0.134 | [6] -0.03 | [7] -0.009 | [8] -0.036 | IRAK-1-4 Inhibitor I -0.111

FOXK1 (UniProt P85037)
inactive: erlotinib 0.014 | [1] -0.029 | [2] 0.038 | [3] 0.013 | [4] -0.057 | [5] -0.011 | [6] 0.007 | [7] -0.036 | [8] 0.013 | IRAK-1-4 Inhibitor I -0.014

EXOC5 (UniProt O00471)
inactive: erlotinib 0.022 | [1] -0.021 | [2] -0.041 | [3] 0.033 | [4] -0.006 | [5] -0.013 | [6] -0.016 | [7] 0.005 | [8] 0.006 | IRAK-1-4 Inhibitor I -0.011

EBP (UniProt Q15125)
inactive: erlotinib 0.055 | [1] 0.015 | [2] -0.073 | [3] -0.068 | [4] 0.01 | [5] -0.03 | [6] -0.128 | [7] 0.008 | [8] 0.047 | IRAK-1-4 Inhibitor I 0.086

GABPB1 isoform 3 (UniProt Q06547)
inactive: erlotinib -0.03 | [1] -0.042 | [2] -0.051 | [3] 0.016 | [4] 0.045 | [5] -0.048 | [6] -0.035 | [7] -0.032 | [8] 0.084 | IRAK-1-4 Inhibitor I 0.078

ECH1 (UniProt Q13011)
Sequence of UniProt Q13011 (Q13011 whole entry, looked up): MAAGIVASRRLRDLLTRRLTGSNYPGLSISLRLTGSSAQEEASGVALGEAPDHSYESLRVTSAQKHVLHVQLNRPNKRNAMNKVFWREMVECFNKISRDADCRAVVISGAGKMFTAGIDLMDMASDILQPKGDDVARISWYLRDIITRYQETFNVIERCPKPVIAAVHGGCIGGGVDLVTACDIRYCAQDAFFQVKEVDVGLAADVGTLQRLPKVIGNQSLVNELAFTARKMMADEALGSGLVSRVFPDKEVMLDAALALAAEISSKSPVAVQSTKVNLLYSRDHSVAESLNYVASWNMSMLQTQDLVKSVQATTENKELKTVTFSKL
active: [5] 0.499
inactive: erlotinib -0.041 | [1] -0.049 | [2] -0.022 | [3] 0.002 | [4] -0.022 | [6] 0.232 | [7] -0.009 | [8] 0.017 | IRAK-1-4 Inhibitor I -0.007

ERCC4 (UniProt Q92889)
inactive: erlotinib -0.008 | [1] -0.04 | [2] 0.033 | [3] 0.015 | [4] -0.021 | [5] -0.003 | [6] -0.096 | [7] -0.006 | [8] 0.051 | IRAK-1-4 Inhibitor I 0.029

FIBP (UniProt O43427)
inactive: erlotinib -0.071 | [1] -0.027 | [2] 0.022 | [3] 0.067 | [4] 0.018 | [5] 0.041 | [6] 0.079 | [7] -0.064 | [8] 0.029 | IRAK-1-4 Inhibitor I 0.006

FECH isoform 2 (UniProt P22830)
Sequence of UniProt P22830 (P22830 whole entry, looked up): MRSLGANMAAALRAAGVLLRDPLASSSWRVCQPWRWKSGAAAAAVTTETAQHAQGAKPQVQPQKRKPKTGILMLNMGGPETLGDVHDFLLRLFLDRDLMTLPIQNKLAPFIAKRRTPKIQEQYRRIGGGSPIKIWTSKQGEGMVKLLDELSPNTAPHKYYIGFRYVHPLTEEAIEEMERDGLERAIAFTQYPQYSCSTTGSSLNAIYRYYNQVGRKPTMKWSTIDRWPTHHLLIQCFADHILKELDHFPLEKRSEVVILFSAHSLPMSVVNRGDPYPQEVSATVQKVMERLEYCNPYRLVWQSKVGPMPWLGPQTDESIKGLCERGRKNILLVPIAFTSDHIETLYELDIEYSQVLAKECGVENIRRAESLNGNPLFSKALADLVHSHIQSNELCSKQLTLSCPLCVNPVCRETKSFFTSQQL
inactive: erlotinib 0.101 | [1] 0.062 | [2] -0.321 | [3] 0.42 | [4] -0.014 | [5] 0.354 | [6] 0.673 | [7] 0.183 | [8] -0.009 | IRAK-1-4 Inhibitor I 0.644

From the supplement of paper PMC10849652
